Active and inactive are the calls of the source.
Legend:
[1] = binders of probe aFSTL3 on microarray, primary screen, stem cell growth factor project, biochemical, small-molecule microarray, fluorescence 635/667 (AID 1064); details: higher = more signal;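 note: measures binding of the biotinylated anti-FSTL3 antibody to printed compounds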
[2] = binders from COS7 lysate, DM2A8 probe, primary screen, torsin A project, cell lysate, small-molecule microarray, fluorescence 635/667 (AID 1065); details: higher = more signal, COS7 lysate expressing mutant human TOR1A
[3] = binders of probe aFGF2 on microarray, primary screen, stem cell growth factor project, biochemical, small-molecule microarray, fluorescence 635/667 (AID 1067); details: higher = more signal;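 note: measures binding of biotinylated aFGF2 protein to printed compounds on slides; z-score merges feature fluorescence and signal-to-noise across triplicate slides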
[4] = binders of probe aFGF10 on microarray, primary screen, stem cell growth factor project, biochemical, small-molecule microarray, fluorescence 635/667 (AID 1071); details: higher = more signal;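 note: score merges 667 nm spot intensity and signal to noise from triplicate slides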
[5] = molecular target: Neurogenic locus notch homolog protein 2 (Homo sapiens) (UniProt Q04721); assay: Notch2 binders on small-molecule microarrays, primary screen, biochemical, small-molecule microarray, 635 nm fluorescence, stem cell growth factors (AID 1073); details: Notch2 binding, higher = more signal
Chain of Neurogenic locus notch homolog protein 2 (Homo sapiens) (Q04721 whole entry, looked up, canonical isoform): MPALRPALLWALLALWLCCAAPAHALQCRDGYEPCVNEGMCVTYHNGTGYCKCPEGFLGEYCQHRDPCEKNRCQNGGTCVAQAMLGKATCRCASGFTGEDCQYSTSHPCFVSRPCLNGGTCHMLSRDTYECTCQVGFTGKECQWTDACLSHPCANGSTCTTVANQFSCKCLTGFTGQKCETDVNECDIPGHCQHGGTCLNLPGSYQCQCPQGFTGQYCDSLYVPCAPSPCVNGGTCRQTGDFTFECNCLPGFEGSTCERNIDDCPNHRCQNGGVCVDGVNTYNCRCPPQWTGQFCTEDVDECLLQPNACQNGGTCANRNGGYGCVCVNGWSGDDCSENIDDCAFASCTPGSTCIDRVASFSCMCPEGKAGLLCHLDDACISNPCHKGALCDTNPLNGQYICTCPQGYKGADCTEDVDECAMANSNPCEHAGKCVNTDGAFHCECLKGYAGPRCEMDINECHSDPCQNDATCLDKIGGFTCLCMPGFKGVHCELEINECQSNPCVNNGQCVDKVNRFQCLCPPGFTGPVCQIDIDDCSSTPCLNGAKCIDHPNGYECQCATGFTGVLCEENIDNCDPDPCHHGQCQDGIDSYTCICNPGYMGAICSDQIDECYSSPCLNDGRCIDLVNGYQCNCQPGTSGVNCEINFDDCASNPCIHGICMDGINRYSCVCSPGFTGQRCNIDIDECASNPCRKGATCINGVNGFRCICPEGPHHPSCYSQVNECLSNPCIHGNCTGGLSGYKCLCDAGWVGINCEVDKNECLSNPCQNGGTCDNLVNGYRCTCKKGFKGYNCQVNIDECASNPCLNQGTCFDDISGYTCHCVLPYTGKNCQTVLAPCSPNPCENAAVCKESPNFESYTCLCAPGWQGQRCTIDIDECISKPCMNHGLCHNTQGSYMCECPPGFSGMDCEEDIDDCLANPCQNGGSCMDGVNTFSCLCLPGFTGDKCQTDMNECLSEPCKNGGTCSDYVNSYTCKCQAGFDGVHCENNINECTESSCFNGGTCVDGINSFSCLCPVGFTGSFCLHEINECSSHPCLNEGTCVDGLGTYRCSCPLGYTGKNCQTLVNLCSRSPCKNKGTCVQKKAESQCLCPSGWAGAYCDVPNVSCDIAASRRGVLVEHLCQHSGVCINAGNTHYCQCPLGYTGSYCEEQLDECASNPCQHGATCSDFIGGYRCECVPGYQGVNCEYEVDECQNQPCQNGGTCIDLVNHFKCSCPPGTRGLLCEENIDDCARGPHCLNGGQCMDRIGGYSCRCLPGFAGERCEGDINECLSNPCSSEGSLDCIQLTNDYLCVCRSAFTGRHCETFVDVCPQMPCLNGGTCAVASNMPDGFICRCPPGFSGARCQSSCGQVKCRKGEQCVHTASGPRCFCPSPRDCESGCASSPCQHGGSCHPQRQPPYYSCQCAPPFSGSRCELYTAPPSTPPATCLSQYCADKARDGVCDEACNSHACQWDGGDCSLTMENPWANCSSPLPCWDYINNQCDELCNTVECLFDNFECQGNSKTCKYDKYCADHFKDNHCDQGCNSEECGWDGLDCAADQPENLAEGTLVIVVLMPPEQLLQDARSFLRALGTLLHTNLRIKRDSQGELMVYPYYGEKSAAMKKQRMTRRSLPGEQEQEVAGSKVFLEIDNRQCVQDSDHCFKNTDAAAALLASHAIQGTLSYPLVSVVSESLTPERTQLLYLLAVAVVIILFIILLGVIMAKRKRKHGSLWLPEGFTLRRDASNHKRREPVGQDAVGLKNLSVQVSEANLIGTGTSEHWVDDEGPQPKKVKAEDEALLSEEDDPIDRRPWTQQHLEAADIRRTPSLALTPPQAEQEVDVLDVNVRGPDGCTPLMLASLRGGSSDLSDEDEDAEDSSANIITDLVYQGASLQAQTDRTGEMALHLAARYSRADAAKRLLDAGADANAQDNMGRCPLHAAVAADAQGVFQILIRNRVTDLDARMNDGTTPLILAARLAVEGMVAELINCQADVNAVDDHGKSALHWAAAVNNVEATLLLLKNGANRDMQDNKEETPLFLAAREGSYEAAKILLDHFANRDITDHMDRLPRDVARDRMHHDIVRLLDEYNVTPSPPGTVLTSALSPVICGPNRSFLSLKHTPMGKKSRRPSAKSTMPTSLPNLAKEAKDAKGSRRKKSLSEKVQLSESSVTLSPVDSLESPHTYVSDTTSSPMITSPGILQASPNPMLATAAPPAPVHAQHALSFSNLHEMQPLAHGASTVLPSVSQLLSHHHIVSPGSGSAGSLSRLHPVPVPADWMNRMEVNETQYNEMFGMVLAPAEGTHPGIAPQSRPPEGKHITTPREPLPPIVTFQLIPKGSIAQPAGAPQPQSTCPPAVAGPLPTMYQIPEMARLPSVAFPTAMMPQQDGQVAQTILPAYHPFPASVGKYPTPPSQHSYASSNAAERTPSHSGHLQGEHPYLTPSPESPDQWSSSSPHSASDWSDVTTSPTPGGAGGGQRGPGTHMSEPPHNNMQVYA

[6] = molecular target: Pro-neuregulin-1, membrane-bound isoform (Homo sapiens) (UniProt Q02297); assay: NRG1 binders on small-molecule microarrays, primary screen, psychiatric disease protein project, biochemical, small-molecule microarray, fluorescence 635/667 (AID 1075); details: NRG1 binding, 635 nm fluorescence, higher = more signal;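 note: score combines 667 nm spot fluorescence with signal to noise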
Chain of Pro-neuregulin-1, membrane-bound isoform (Homo sapiens) (Q02297 whole entry, looked up, the tested form may be a part, canonical isoform): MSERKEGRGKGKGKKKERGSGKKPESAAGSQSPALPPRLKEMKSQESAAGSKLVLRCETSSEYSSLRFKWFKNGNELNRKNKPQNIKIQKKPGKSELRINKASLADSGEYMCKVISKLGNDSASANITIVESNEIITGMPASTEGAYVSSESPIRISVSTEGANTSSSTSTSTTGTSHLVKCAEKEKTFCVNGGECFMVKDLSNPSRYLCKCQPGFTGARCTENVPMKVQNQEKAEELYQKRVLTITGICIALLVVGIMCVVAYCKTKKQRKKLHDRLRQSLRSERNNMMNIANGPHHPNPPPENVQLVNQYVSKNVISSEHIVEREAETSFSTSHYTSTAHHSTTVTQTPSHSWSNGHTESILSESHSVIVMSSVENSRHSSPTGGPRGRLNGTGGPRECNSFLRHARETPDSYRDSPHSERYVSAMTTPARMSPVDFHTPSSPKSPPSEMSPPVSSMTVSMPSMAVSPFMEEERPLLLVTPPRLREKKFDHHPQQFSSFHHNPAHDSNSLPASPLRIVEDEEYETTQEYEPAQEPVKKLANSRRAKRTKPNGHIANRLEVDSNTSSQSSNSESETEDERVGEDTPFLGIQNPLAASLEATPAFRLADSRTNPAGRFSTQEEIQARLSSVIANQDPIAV

[7] = test system: Neuregulin-1 EGF-like domain; assay: binders of neuregulin-1 EGF-like domain, primary screen, biochemical, small-molecule microarray, 635 nm fluorescence (AID 1081); details: small-molecule microarray binding, higher = more signal;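 note: binding of the protein to compounds printed on small-molecule microarray slides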
[8] = FRG1 promoter luciferase signal modulators, primary screen, FRG1 inhibition for FSHD, cell-based, C2C12 myotubes, firefly/Renilla luciferase, luminescence (AID 1084); details: higher = more signal, called active from +8 up or from −8 down
[9] = binders of probe aFST on microarray, primary screen, stem cell growth factor project, biochemical, small-molecule microarray, fluorescence 635/667 (AID 1086); details: higher = more signal;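 note: score merges 667 nm fluorescence with signal-to-noise of each printed compound spot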
[10] = binders of probe aHhip on microarray, primary screen, stem cell growth factor project, biochemical, small-molecule microarray, fluorescence 635/667 (AID 1087); details: higher = more signal;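 note: score merges spot fluorescence at 667nm with spot signal to noise ratio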

Structure (SMILES) | composite z-score [1] | composite z-score [2] | composite z-score [3] | composite z-score [4] | composite z-score [5] | composite z-score [6] | composite z-score [7] | z-score [8] | composite z-score [9] | composite z-score [10]
COC(=O)c1c(CC[C@@H](CO)NC(=O)N2CCC[C@H]2Cn2cc(Cc3ccccc3)nn2)oc(C(C)=O)c1C(=O)OC | -0.506 | 0.268 | -0.0759 | 0.325 | 0.0554 | 0.638 | 1.12 | 0.0223 (inactive) | 0.22 | 0.2
O=C1OCCC=C[C@H]2OC34C=CCN(Cn5nnc6ccccc65)C(=O)[C@H]3N(CCCCCCO)C(=O)[C@@H]4C12 (stereo not given in full) | 0.603 | 0.134 | -0.129 | -0.612 | -1.29 | -0.207 | 1.11 | -0.229 (inactive) | -0.564 | -0.134
C=CCC(OC(C)=O)[C@@H]1[C@@H](N(Cc2cc3ccccc3o2)C(=O)c2ccc(C)cc2)c2cc(OCCCO)ccc2N1C(=O)Cc1ccc(OC)cc1 (stereo not given in full) | -0.18 | 0.0811 | -0.0878 | -0.0177 | 0.0335 | -0.433 | -0.0742 | 0.443 (inactive) | 0.277 | -0.0645
C=C(COC)/C(=C/C[C@H](OC(=O)c1ccncc1)c1ccccc1OCCO)c1cnc2ccccc2c1 | -0.776 | 0.171 | -0.0524 | 1.18 | 1.34 | 1.47 | 1.24 | 1.01 (inactive) | 1.07 | -0.242
CCOC(=O)c1ccc(NC(=O)O[C@H]2[C@H](OC(=O)Nc3ccc4c(c3)OCO4)[C@@H](OC(=O)Nc3ccc4c(c3)OCO4)[C@@H](OC)O[C@@H]2CO)cc1 | -0.0691 | 0.816 | 0.0121 | 1.03 | 1.39 | 1.74 | 1.35 | 6.39 (inactive) | 0.474 | -0.318
[N-]=[N+]=Nc1ccccc1[C@@H]1OC(c2ccc(OCCCO)cc2)=N[C@]1(Cc1ccccc1)C(=O)NCC(O)CO (stereo not given in full) | 1.45 | 2.11 | 0.148 | 0.881 | 0.138 | 1.66 | 1.06 | -0.992 (inactive) | 1.25 | 0.28
COc1ccc(NC(=O)O[C@H]2[C@H](OC(=O)Nc3ccccc3)[C@H](OC(=O)Nc3ccccc3)[C@@H](OC)O[C@@H]2CO)cc1 | 0.474 | 1 | 0.338 | 1.19 | 1.15 | 1.61 | 1.25 | -0.742 (inactive) | 0.803 | 0.281
CCCC[C@@H]1C[C@H]1[C@@H](NC(=O)c1ccccc1)c1ccc(C(F)(F)F)cc1 | 0.79 | -1.02 | -0.0908 | -0.333 | -0.601 | -0.612 | -0.521 | -0.858 (inactive) | 0.0249 | -0.175
O=C(N1CCCCC1)[C@@]1(CCS(=O)(=O)c2ccccc2)COC(c2ccc(OCCCO)cc2)=N1 | 1.02 | 1.92 | 0.237 | 0.253 | 1.03 | 1.06 | 1.32 | -3.51 (inactive) | 0.937 | 0.0972
C=C[C@@H](OC)[C@H](OC(=O)Nc1ccc(SC)cc1)c1ccc(O)c(F)c1 | 0.0213 | 0.5 | -0.0024 | 0.362 | -0.0166 | 1.25 | 1.35 | 3.87 (inactive) | 0.2 | -0.069
Cc1cc(C)c(C(O)C2C=CC3C(=O)N(c4ccccc4)C(=O)C3N2Nc2ccc(C(C)C)cc2)c(C)c1 (stereo not given) | 0.224 | 0.243 | 0.172 | 0.941 | 1.66 | 1.91 | 1.25 | 1.44 (inactive) | 1.37 | 0.128
Cc1ccc(S[C@]2(C(=O)O)CC(=O)N(Cc3ccccc3Cl)[C@@H]2c2ccc(CO)cc2I)cc1 | 0.655 | 0.39 | 0.234 | 0.107 | -0.442 | -0.0683 | 1.09 | 0.11 (inactive) | 0.415 | -0.624
NCCCCCCNC(=O)[C@@H]1C[C@@H]2C(=O)N[C@@H](CCCCN)C(=O)N2[C@@H]1c1cccc(OCCO)c1 | 1.06 | 1.81 | 0.221 | -0.127 | 0.303 | 2.53 | 1.2 | 3.25 (inactive) | -0.175 | 0.704
COC(=O)[C@@]1(Cc2ccc(OC)cc2)[C@@H]2C(=CC(=O)[C@H]2CC(=O)C(=O)N(C)C)CN1C(=O)c1ccccc1 | 0.928 | -0.262 | 0.0921 | 0.582 | 1.77 | 1.39 | 1.18 | 1.46 (inactive) | 1.97 | 0.177
[N-]=[N+]=Nc1ccccc1[C@H]1OC(c2ccc(OCCCO)cc2)=N[C@@]1(Cc1ccccc1)C(=O)N1CCCCC1 | 0.308 | -0.182 | -0.0044 | 0.692 | 1.63 | 1.01 | 1.32 | -1.02 (inactive) | 0.763 | -0.0994
COCCOC(=O)N1C(=O)[C@@]2(c3cc(C#CCC(C(=O)OC)C(=O)OC)ccc31)[C@H](C(=O)N1CCc3cc(OC)c(OC)cc3C1)[C@H]1C(=O)O[C@H](c3ccccc3)[C@H](c3ccccc3)N1[C@@H]2c1ccc(OCCO)cc1 | -0.63 | 0.527 | -0.0099 | 0.411 | 1.31 | 1.07 | 1.31 | 1.08 (inactive) | 0.479 | 0.0749
CCOC(=O)C[C@H]1[C@H](OC(=O)c2cc3ccccc3oc2=O)[C@@H](NC(=O)c2ccc(-c3ccccc3)cc2)c2cc(OCCCO)ccc2N1C(=O)c1ccccc1 | -0.561 | 1.07 | 0.0407 | 0.731 | 1.36 | 0.687 | 1.31 | 0.335 (inactive) | 0.497 | 0.102
C=CCOC(=O)[C@H]1[C@@H]2C(=O)O[C@@H](c3ccccc3)[C@@H](c3ccccc3)N2[C@@H](c2ccc(OCCOC(=O)[C@@H]3C[C@@H]4C(=O)N[C@@H](CCCCNC(C)=O)C(=O)N4[C@@H]3c3ccc(O)cc3)cc2)[C@]12C(=O)Nc1ccc(I)cc12 | -0.0041 | 0.689 | -0.0466 | 0.892 | 1.43 | 1.23 | 1.37 | -0.553 (inactive) | 0.257 | -0.323
COC(=O)[C@@]1(Cc2ccccc2)[C@@H]2C(=CC(=O)[C@H]2CC(=O)C(=O)N(C)C)CN1C(=O)c1ccccc1 | 0.152 | -0.0069 | 0.305 | 1.21 | 1.39 | 1.98 | 1.32 | -1.26 (inactive) | 0.962 | 0.113
COc1cc(OC)c(C(O)C2C=CC3C(=O)N(c4ccccc4)C(=O)C3N2Nc2ccccc2)cc1Br (stereo not given) | 0.0555 | -0.01 | 0.0393 | 0.208 | 0.878 | 1.66 | 0.936 | 0.203 (inactive) | 0.558 | 0.0139
C=CCNC(=O)[C@H]1[C@@H]2C(=O)O[C@@H](c3ccccc3)[C@@H](c3ccccc3)N2[C@@H](c2ccc(O)cc2)[C@]12C(=O)N(C(=O)OCCOC)c1ccccc12 | -0.548 | 0.267 | 0.0407 | 1.16 | 1.05 | 1.33 | 1.29 | -1.96 (inactive) | 0.303 | -0.541
